# Records with an inconclusive call do not appear. Where a call stands in place of a potency, no number is given. The source made the active and inactive calls. The call rests on the fitted dose curve.
# What was measured:
# [1] = Primary qHTS for Huh7 cytotoxicity: counterscreen for inhibitors of MERS-S pseudotyped particle cell entry (AID 1479147); settings: cell viability read-out; series mostly up to 57.1 µM; further: potency means the concentration at half of the fitted maximal effect
# [2] = Primary qHTS for inhibitors of SARS-S pseudo-typed particle cell entry (AID 1479145); settings: SARS-S pseudotyped particle cell entry, luciferase reporter; series mostly up to 57.1 µM; further: nearly all actives have a fitted effect of over 45% in size; further: potency means the concentration at half of the fitted maximal effect
# [3] = Primary qHTS for Vero E6 cytotoxicity: counterscreen for inhibitors of SARS-S pseudo-typed particle cell entry (AID 1479150); settings: cell viability; series mostly up to 57.1 µM; further: potency means the concentration at half of the fitted maximal effect
# [4] = Primary qHTS for inhibitors of MERS-S pseudo-typed particle cell entry (AID 1479149); settings: MERS-S pseudotyped particle entry, luciferase; series mostly up to 57.1 µM; further: nearly all actives have a fitted effect of over 60% in size; further: potency means the concentration at half of the fitted maximal effect
# [5] = Confirmatory qHTS for VERO E6 Cytotoxicity Assay: Counterscreen for SARS-CoV-2 CPE Assay (AID 1508605); settings: cell viability luminescence; series mostly up to 20 µM; further: nearly all actives have a fitted effect of over 60% in size
structure (smiles),measurement,setting,value
Oc1ccc(Cl)cc1Cc1cc(Cl)ccc1O,Potency,[1],inactive
CCOC(=O)C1=C(C)NC(C)=C(C(=O)OCC)C1c1ccccc1/C=C/C(=O)OC(C)(C)C,Potency,[2],inactive
same,Potency,[1],inactive
same,Potency,[3],inactive
N/C(=N\N=C\c1ccc(Cl)cc1)N/N=C/c1ccc(Cl)cc1,Potency,[1],inactive
same,Potency,[4],inactive
C#C[C@]1(O)CC[C@H]2[C@@H]3CCc4cc(O)ccc4[C@H]3CC[C@@]21C,Potency,[2],inactive
same,Potency,[3],inactive
C1CCC(C(CC2CCCCN2)C2CCCCC2)CC1 (stereo not drawn),Potency,[2],25100 nM (active)
same,Potency,[4],10000 nM (active)
CC1=C(C(=O)OC(C)C)C(c2cccc([N+](=O)[O-])c2)C(C(=O)OC2CN(C(c3ccccc3)c3ccccc3)C2)=C(N)N1 (stereo not drawn),Potency,[1],inactive
same,Potency,[4],inactive
CCCCCCc1ccc(O)cc1O,Potency,[2],inactive
same,Potency,[4],891 nM (active)
same,Potency,[3],inactive
C[n+]1cc2c3c(ccc2c2ccc4cc5c(cc4c21)OCO5)OCO3,Potency,[1],8910 nM (active)
Nc1ccn([C@H]2CC[C@@H](CO)O2)c(=O)n1,Potency,[1],inactive
same,Potency,[4],inactive
same,Potency,[3],inactive
CN(C)c1ccc(C(=C2C=CC(=[N+](C)C)C=C2)c2ccc(N(C)C)cc2)cc1,Potency,[2],1000 nM (active)
same,Potency,[4],1120 nM (active)
Clc1ccccc1C(c1ccccc1)(c1ccccc1)n1ccnc1,Potency,[1],inactive
CN(C)c1ccc(C(=C2C=CC(=[N+](C)C)C=C2)c2ccccc2)cc1,Potency,[2],2240 nM (active)
same,Potency,[4],891 nM (active)
CC(=O)Oc1ccc(C2(c3ccc(OC(C)=O)cc3)Oc3ccccc3NC2=O)cc1,Potency,[1],inactive
same,Potency,[4],inactive
O=C(Nc1ccc([N+](=O)[O-])cc1Cl)c1cc(Cl)ccc1O,Potency,[2],501 nM (active)
same,Potency,[4],2000 nM (active)
same,Potency,[3],1580 nM (active)
N=C(N)c1ccc(OCCCOc2ccc(C(=N)N)cc2)cc1,Potency,[1],inactive
CNC[C@H](O)c1ccc(O)c(O)c1,Potency,[2],inactive
same,Potency,[4],inactive
same,Potency,[3],inactive
CCCCCCCCCCCCOCCOCCOCCOCCOCCOCCOCCOCCOCCO,Potency,[1],inactive
same,Potency,[4],8910 nM (active)
CC(C)N=C(N)/N=C(\N)Nc1ccc(Cl)cc1,Potency,[1],inactive
same,Potency,[4],inactive
CCN(CC)CC(=O)OCC(=O)[C@@]1(O)CC[C@H]2[C@@H]3CCC4=CC(=O)CC[C@]4(C)[C@H]3[C@@H](O)C[C@@]21C,Potency,[2],inactive
same,Potency,[1],inactive
same,Potency,[3],inactive
CCCCOc1cc(C(=O)NCCN(CC)CC)c2ccccc2n1,Potency,[2],14100 nM (active)
same,Potency,[3],inactive
same,Potency,[5],inactive
COc1ccc(-n2nc(CCC(=O)N(C)O)cc2-c2ccc(Cl)cc2)cc1,Potency,[2],inactive
same,Potency,[3],inactive
NC(=O)c1ncn([C@@H]2O[C@H](CO)[C@@H](O)[C@H]2O)c1N,Potency,[2],inactive
same,Potency,[1],inactive
same,Potency,[3],inactive
OCc1cc(C(O)CNCCCCCCOCCCCc2ccccc2)ccc1O (stereo not drawn),Potency,[2],inactive
same,Potency,[3],inactive
Oc1ccc(O)cc1,Potency,[2],inactive
same,Potency,[3],inactive
Cc1cc2nc3ccc(=[N+](C)C)cc-3sc2cc1N,Potency,[2],14100 nM (active)
same,Potency,[4],17800 nM (active)
CCOC(=O)[C@H](CCc1ccccc1)N[C@@H](C)C(=O)N(CC(=O)O)C1Cc2ccccc2C1,Potency,[1],inactive
same,Potency,[4],inactive
same,Potency,[3],inactive
CN1CCN(c2c(F)cc3c(=O)c(C(=O)O)cn(CCF)c3c2F)CC1,Potency,[1],inactive
same,Potency,[4],inactive
same,Potency,[3],inactive
COC(=O)C1=C(C)NC(C)=C(C(=O)OC)C1c1ccccc1[N+](=O)[O-],Potency,[1],inactive
same,Potency,[4],inactive
same,Potency,[3],inactive
O=S(=O)(c1cccc2cnccc12)N1CCCNCC1,Potency,[1],inactive
same,Potency,[4],inactive
same,Potency,[3],inactive
O=C(OCC(O)CO)c1ccccc1Nc1ccnc2cc(Cl)ccc12 (stereo not drawn),Potency,[1],inactive
same,Potency,[4],inactive
same,Potency,[3],inactive
CCCC(=O)OC[C@@H](OC(=O)CCC)[C@@H](OC(=O)CCC)[C@H](Cn1c2nc(=O)[nH]c(=O)c-2nc2cc(C)c(C)cc21)OC(=O)CCC,Potency,[1],inactive
same,Potency,[4],inactive
same,Potency,[3],inactive
OCc1ccccc1O,Potency,[1],inactive
same,Potency,[4],inactive
same,Potency,[3],inactive
CCN(CC)C(=O)Nc1ccc(OCC(O)CNC(C)(C)C)c(C(C)=O)c1 (stereo not drawn),Potency,[1],inactive
same,Potency,[4],inactive
same,Potency,[3],inactive
CCOCCOC(=O)/C=C/c1ccc(OC)cc1,Potency,[1],inactive
same,Potency,[4],inactive
same,Potency,[3],inactive
O=C1CC2(CCCC2)CC(=O)N1CCCCN1CCN(c2ncccn2)CC1,Potency,[1],inactive
same,Potency,[4],inactive
same,Potency,[3],inactive
CCc1oc2ccccc2c1C(=O)c1cc(Br)c(O)c(Br)c1,Potency,[1],inactive
same,Potency,[4],inactive
same,Potency,[3],inactive
O=C(O)c1ccccc1Nc1cc(Cl)ccc1C(=O)O,Potency,[1],inactive
same,Potency,[4],inactive
same,Potency,[3],inactive
CCOC(=O)OCC/C(SC(=O)OCC)=C(\C)N(C=O)Cc1cnc(C)nc1N,Potency,[1],inactive
same,Potency,[4],inactive
same,Potency,[3],inactive

# — PubChem BioAssay (NCATS)
